Screen size: about 48,000 compounds; about 13,000 (27%) showed an effect of 50% or more. The list shows a part of the results.

The subject of the test is Wolbachia pipientis. The experiment in a line: Anti-Wolbachia Cell-Based Screen. On the set-up: scale not given: in the data most compounds retested in dose-response had high values. The test is classed as functional. The settings on record: 5 µM.
Regarding `CC(C)n1nc2c(cc1=O)CN(Cc1ccc(-n3cccn3)cc1)CC2`, the “Percent Effect” value was found to be 0.8403%.

Consider `O=C(c1cc2c(s1)CCC2)N1CCCCC1Cn1cccn1` (stereo not given), for which the “Percent Effect” value was -2.201%.

Regarding `Br.Cn1nccc1CN1CCOC(c2cccc(-c3cncnc3)n2)C1` (stereo not given), the “Percent Effect” value was found to be 91.95%.

For `COc1ccccc1OC1CCN(C(=O)c2cnc(C)s2)CC1`, the “Percent Effect” value is recorded as 3.926%.

On to `CC(C)NC(=O)C1c2c(ncn2C(C)C)CCN1Cc1ccccc1.O=C(O)C(F)(F)F` (stereo not given), for which the “Percent Effect” value is -4.449%.

`Nc1cc(-c2nccnc2N2CCCC2)c2cc[nH]c2n1`: the “Percent Effect” value was 67.22%.

Turning to `CCn1cc(S(=O)(=O)NC2CCCC2)cn1`, the “Percent Effect” value was 8.847%.

Regarding `O=C(Cc1ccccc1)N1CCC2(CC1)CN(c1ncccn1)CCO2`, the “Percent Effect” value is -17.85%.

Consider `CCOc1cc(=O)n2c(c1C(=O)OCc1ccc(C)cc1)CCCC2`, for which the “Percent Effect” value was determined as 83.47%.

As to `CCc1nc(C(=O)N2CCOCC2CC(=O)c2ccccc2)c[nH]1` (stereo not given), the “Percent Effect” value is reported as -17.76%.

For `CCN1CC(=O)NCC12CCN(C(=O)c1ccco1)C2.O=C(O)C(F)(F)F` (stereo not given), the “Percent Effect” value came to -12.24%.

In the case of `CCc1ccc(-c2c(C)c(-c3cnn(C)c3)nc(N)c2C#N)o1`, the “Percent Effect” value is given as 7.382%.

As for `CC(C)N1CCO[C@@H]2CN(S(=O)(=O)c3cccs3)CC[C@@H]2C1.O=C(O)C(F)(F)F`, the “Percent Effect” value is on record as 96.63%.

As for `O=C(CC1CCCO1)Nc1ccn(Cc2cccc3cccnc23)n1` (stereo not given), the “Percent Effect” value is -4.253%.

For the compound `CC(C)Sc1ccc(C(C)NC(=O)Cn2cccnc2=O)cc1` (stereo not given), the “Percent Effect” value is on record as -6.353%.

For `Cc1cnccc1N1CCCN(C(=O)CCc2n[nH]c(C)c2C)CC1`, the “Percent Effect” value came to -9.911%.

On to `Cc1ncc2c(n1)CN(CCCc1nc3ccccc3o1)CC2`, for which the “Percent Effect” value is -1.914%.

For `CC(C)(O)CCc1cccc(C(=O)NCc2cnn3cccnc23)c1`, the “Percent Effect” value was 6.543%.

On to `CCC1CN(C(=O)c2ccc(O)c(C)c2)CCN1C(C)C` (stereo not given), for which the “Percent Effect” value worked out at -1.675%.

For the compound `Cc1csc(NC(=O)C2CSCCC(=O)N2)n1` (stereo not given), the “Percent Effect” value is recorded as -7.391%.

For the compound `Cn1cccc1C(=O)NC1CCN(c2ccc(OC(F)(F)F)cc2)CC1`, the “Percent Effect” value is recorded as -13.65%.

Regarding `Cc1csc2ncc(-c3ccnc(N4CCCC4)n3)c(=O)n12`, the “Percent Effect” value amounted to 95.07%.

As for `CCCSCC(=O)N1C[C@@H]2CC[C@H](C1)N(Cc1ccccn1)C2=O`, the “Percent Effect” value was found to be 6.181%.

With `CNc1nc(C)c(C(=O)N2CCCCC2CCc2ccc(O)cc2)s1` (stereo not given), the “Percent Effect” value was -31.11%.

Consider `Cc1cc(CC(=O)NCc2ccnc(OCC(F)(F)F)c2)no1`, for which the “Percent Effect” value was determined as -12.47%.

In the case of `COc1ccc2nc(C[C@@H]3C[C@@H](C(C)C)[C@H](CN(C)C)C=C3C)[nH]c2n1`, the “Percent Effect” value is -3.892%.

Regarding `O=C(Cc1ccccc1)NCc1ccc(-c2ccccc2C(=O)O)cn1`, the “Percent Effect” value was determined as 101.1%.

For the compound `CC(=O)c1cc(CN2CCCCC2c2nc3cc(F)ccc3[nH]2)cs1` (stereo not given), the “Percent Effect” value is given as -8.075%.

Take `Cc1nc[nH]c1-c1nccn1CCN1CCOC1=O`: the “Percent Effect” value was 102.9%.

As for `CC(NC(=O)NCCOc1ccc(Cl)cc1)c1nncn1C` (stereo not given), the “Percent Effect” value was found to be 7.354%.

Turning to `COc1ccc(C(=O)N2CCCC(n3cncn3)C2)nn1` (stereo not given), the “Percent Effect” value is 89.87%.

Take `O=C(O)C(F)(F)F.O=C(c1ccc2[nH]ccc2c1)N1CC[C@@H]2CN(CC3CC3)CCO[C@@H]2C1`: the “Percent Effect” value was -56.17%.

With `Cc1cnn(CC2CCCN2C(=O)c2csc(-c3nnc[nH]3)n2)c1` (stereo not given), the “Percent Effect” value was 136%.

Take `COCCn1nc(C(=O)N(C)Cc2cccnc2)ccc1=O`: the “Percent Effect” value was found to be 131.6%.

Regarding `O=C(CN1C(=O)c2ccccc2C1=O)N1CCOC2(CCOCC2)C1`, the “Percent Effect” value worked out at -3.799%.

Consider `O=C(CN1CCCCC1C1OCCO1)Nc1ccc(F)c(F)c1` (stereo not given), for which the “Percent Effect” value stood at -7.301%.

Take `CCn1ccnc1C1CCN(c2ncnc3ccsc23)CC1`: the “Percent Effect” value is reported as -4.66%.

As for `O=C(NCc1ccccn1)[C@@H]1COC[C@H]2CN(c3ncccn3)C[C@H]21.O=C(O)C(F)(F)F.O=C(O)C(F)(F)F`, the “Percent Effect” value is listed as -2.042%.

Regarding `O=C(c1cncs1)N1CCC(c2cnccn2)CC1`, the “Percent Effect” value is 100.4%.

For `CNC(=O)[C@@H]1COC[C@H]2CN(C(=O)COc3ccccc3)C[C@H]21`, the “Percent Effect” value is listed as -5.187%.

Regarding `CC(C)OCc1nn(C)c2c1CCN(Cc1ccco1)C2.O=C(O)C(F)(F)F`, the “Percent Effect” value was -9.352%.

As for `Fc1ccccc1C1NCCc2cc3c(cc21)OCCO3` (stereo not given), the “Percent Effect” value was found to be 96.06%.

For `O=c1[nH]c(-c2ccc(F)cc2)nc2c1CCNC2`, the “Percent Effect” value is recorded as -26.62%.

On to `CCc1c(C)nc2n(c1=O)CC(C(=O)Nc1nc3c(s1)CCCC3)CS2` (stereo not given), for which the “Percent Effect” value came to 1.424%.

Consider `COCC(=O)N1CC(=O)c2sc(Nc3ccc(F)cc3F)nc2C1`, for which the “Percent Effect” value was 92.12%.

For the compound `CC(C)(N)C(=O)N1CCC(c2nccnc2Oc2cccc(F)c2)CC1`, the “Percent Effect” value came to 92.95%.

For the compound `CCNC(=O)[C@@H]1C[C@H](N)CN1Cc1ccc(-c2cc[nH]n2)o1`, the “Percent Effect” value is 2.507%.

Consider `COc1ccc(NC(=O)N2CCOCC(CN(C)C)C2)c(C)c1` (stereo not given), for which the “Percent Effect” value is recorded as -4.922%.

`Cc1ccccc1-c1cccc(CN2C[C@H]3C(=O)NC[C@@]3(C(=O)O)C2)c1`: the “Percent Effect” value is 6.685%.

For the compound `CCOCC(=O)NCCCn1ccnc1-c1ccccc1`, the “Percent Effect” value stood at 90.19%.

`CCOC(CC)C(=O)NCc1ccnc(Oc2ccc(F)cc2)c1` (stereo not given): the “Percent Effect” value is -12.82%.

With `Cc1ccc(C(=O)N2C[C@@H]3COC[C@]3(COCc3cccnc3)C2)cn1`, the “Percent Effect” value is reported as -15.81%.

For the compound `Cc1ccc(OCC(=O)Nc2ncccc2OC(F)F)cc1`, the “Percent Effect” value is listed as -8.184%.

`COc1cccc2c1OCC(CNC(=O)Cn1ccnc1C)C2` (stereo not given): the “Percent Effect” value is given as -7.516%.

On to `CC(NC(=O)c1cc(Br)c2c(c1)OCCO2)C(N)=O` (stereo not given), for which the “Percent Effect” value is -7.344%.

`CC(C)(C)n1nnnc1CN(Cc1ccccc1)Cc1ccc(Cl)cc1`: the “Percent Effect” value was determined as 282.7%.

Turning to `CC(C)N1CCC(c2nc3ccc(-c4ccnn4C)cn3n2)CC1.O=C(O)C(F)(F)F`, the “Percent Effect” value was 101.4%.

Take `O=C(Nc1ccccc1)C1CN(Cc2nccs2)CC12CCOCC2` (stereo not given): the “Percent Effect” value is given as -7.197%.

Regarding `O=C(NC[C@@H]1C[C@@H]2CN(C(=O)CO)C[C@H]2O1)c1ccsc1`, the “Percent Effect” value amounted to 119.3%.

Turning to `Cn1cc2c(n1)C(COCC1CC1)CN(Cc1ccsc1)C2` (stereo not given), the “Percent Effect” value is on record as -15.61%.

Take `CCN(CCNC(=O)c1ccccc1OCCOC)C1CC1`: the “Percent Effect” value is listed as 11.11%.

With `CN(Cc1ccco1)C1CCC12CCN(C(=O)C1CCOCC1)CC2.O=C(O)C(F)(F)F` (stereo not given), the “Percent Effect” value is reported as -16.55%.

For the compound `CNC(=O)[C@@H]1C[C@@H](n2cc(-c3ccc(CN4CC=CC4)cc3)nn2)CN1`, the “Percent Effect” value stood at 109.8%.

Consider `CN(C)c1nccc(CNC(=O)NC(C)(C)C)n1`, for which the “Percent Effect” value worked out at -4.369%.

Consider `Cn1cnnc1C1CCCN(C(=O)CCc2ccc3c(c2)OCO3)C1` (stereo not given), for which the “Percent Effect” value is 6.982%.

As for `N#Cc1ccccc1OCCN1CCCCC1C(=O)N1CCOCC1` (stereo not given), the “Percent Effect” value was 9.052%.

In the case of `CC1CCC(NS(=O)(=O)CC(=O)Nc2ccccc2N2CCCC2)CC1` (stereo not given), the “Percent Effect” value is 3.293%.

Regarding `Cc1noc(C)c1CN1CCC(NC(=O)OC(C)(C)C)CC1`, the “Percent Effect” value is on record as -1.462%.

Regarding `Cc1cc(C2CCCN(CCc3ccccn3)C2)n[nH]1` (stereo not given), the “Percent Effect” value was -3.98%.

With `CN1CCC(N(C)C[C@H]2CC[C@@H](Cc3ccc4occc4c3)O2)CC1`, the “Percent Effect” value turned out to be -18.26%.

Source of the values: ChEMBL document CHEMBL3988442, “University of Dundee, Small-Polar-MMV Screening Library” (2021).
